Screen size: about 16,000 compounds; about 260 (1.6%) were called active. Inconclusive results (about 14%) are left out. The call rests on the fitted dose curve; in most records, active means well fitted inhibition curve with a large enough effect; inconclusive means small, poorly fitted or top-dose-only effect; inactive means no such curve, though single readings can be large or run the other way. Many of the other results were omitted from the sample, so actives are more common in it than they were. Where a SMILES comes first, the peptide text is derived from it. Bridges are numbered along the chain shown (N, C = ends). [ ]: non-standard residue; d: D form. The star is where a group is joined. X4 = CC[C@H](C)CCCCC(=O)*; Dab = NCC[C@H](N)C(=O)O
target: Rap guanine nucleotide exchange factor 4 (Homo sapiens) (UniProt Q8WZA2); experiment: Validation qHTS for antagonist of cAMP-regulated guanine nucleotide exchange factor 4 (EPAC2); conditions: EPAC2 Rap1B BODIPY-GDP exchange, fluorescence; series mostly up to 112 µM; activity, negative = inhibition: at the top concentration; further: nearly all actives have a fitted effect of over 40% in size
Outline: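 Normalized against a 6.5 mM cAMP agonist control, compounds were tested on 100 nM EPAC2 exchanging Rap1B-bound BODIPY-GDP (250 nM) for 50 uM GDP. Fluorescence drop (ex 480, em 540 nm) was tracked at room temperature over 30 min at 5-min intervals.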

Sequence of Rap guanine nucleotide exchange factor 4 (Homo sapiens) (Q8WZA2 whole entry, looked up): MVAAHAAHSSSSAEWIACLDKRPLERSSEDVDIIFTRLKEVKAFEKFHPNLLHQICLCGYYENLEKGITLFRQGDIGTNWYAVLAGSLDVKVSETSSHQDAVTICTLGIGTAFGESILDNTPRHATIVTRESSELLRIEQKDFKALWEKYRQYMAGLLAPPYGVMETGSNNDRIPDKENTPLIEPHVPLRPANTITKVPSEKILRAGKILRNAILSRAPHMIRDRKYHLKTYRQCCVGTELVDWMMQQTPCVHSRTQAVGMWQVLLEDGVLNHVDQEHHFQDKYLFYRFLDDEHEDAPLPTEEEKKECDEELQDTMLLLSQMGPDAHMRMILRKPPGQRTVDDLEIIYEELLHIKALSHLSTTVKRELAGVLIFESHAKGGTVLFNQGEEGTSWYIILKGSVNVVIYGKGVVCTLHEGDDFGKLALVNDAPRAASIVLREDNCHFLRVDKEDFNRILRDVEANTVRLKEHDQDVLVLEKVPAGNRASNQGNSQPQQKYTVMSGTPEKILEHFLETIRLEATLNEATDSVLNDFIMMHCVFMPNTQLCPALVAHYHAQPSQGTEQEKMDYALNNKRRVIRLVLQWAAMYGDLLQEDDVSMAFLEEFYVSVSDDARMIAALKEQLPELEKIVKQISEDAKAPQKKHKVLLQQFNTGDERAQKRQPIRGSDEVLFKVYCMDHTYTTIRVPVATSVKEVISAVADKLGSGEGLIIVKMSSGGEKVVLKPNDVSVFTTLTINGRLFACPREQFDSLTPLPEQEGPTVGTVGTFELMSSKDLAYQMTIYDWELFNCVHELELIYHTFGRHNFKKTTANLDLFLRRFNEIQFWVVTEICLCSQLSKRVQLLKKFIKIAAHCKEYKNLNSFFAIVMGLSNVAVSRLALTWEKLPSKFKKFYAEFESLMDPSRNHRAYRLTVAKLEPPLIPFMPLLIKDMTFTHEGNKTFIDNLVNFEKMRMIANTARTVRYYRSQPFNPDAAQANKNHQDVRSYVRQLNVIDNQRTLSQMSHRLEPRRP

| SMILES | activity, negative = inhibition |
| --- | --- |
| COCCn1c(=O)c(CCc2ccccc2)nc2cnc(N3CCNCC3)nc21 | -12.2% (inactive) |
| Cn1c(=O)c(-c2ccccc2)nc2cnc(N3CCNCC3)nc21 | -20.6% (inactive) |
| CC(C)c1cnc(NC(=O)Cc2ccccc2)s1 | -17.2% (inactive) |
| CS(=O)(=O)N1CCC2(CC1)CN(c1ccncc1)C2 | -32.4% (inactive) |
| CC[C@H](C)CCCCC(=O)N[C@@H](CCN)C(=O)N[C@H](C(=O)N[C@@H](CCN)C(=O)N[C@H]1CCNC(=O)[C@H]([C@@H](C)O)NC(=O)[C@H](CCN)NC(=O)[C@H](CCN)NC(=O)[C@H](CC(C)C)NC(=O)[C@@H](CC(C)C)NC(=O)[C@H](CCN)NC1=O)[C@@H](C)O (X4-[Dab]T[Dab][Dab][Dab][dL]L[Dab][Dab]T; lactam 4-C) | -6.87% (inactive) |
| O=C(c1cccc(F)c1)N1CCC2(CC1)CCN(c1ccccc1)CC2 | -18.3% (inactive) |
| CC(=O)N1CCC2(CCCN(Cc3ccccc3)C2)CC1 | -10.6% (inactive) |
| CC(C)C1=CC2=CC[C@H]3[C@](C)(C(=O)O)CCC[C@]3(C)C2CC1 (some centres undefined) | -21.5% (inactive) |
| CC1(C)O[C@@H]2C[C@@H]3[C@H]4C[C@@H](F)C5=CC(=O)C=C[C@]5(C)[C@@]4(F)[C@@H](O)C[C@]3(C)[C@]2(C(=O)CO)O1 | -4.16% (inactive) |
| CCOC(=O)N1CCN(Cc2ccc3c(c2)CN(C(=O)c2cccc(-n4cccn4)c2)CCO3)CC1 | -2.38% (inactive) |
| CC(C)N1C[C@@H](NCc2ccccc2O)C[C@H]1C(=O)N1CCN(c2cccc(C(F)(F)F)c2)CC1 | 13% (inactive) |
| CN(C)c1ncc2nc(-c3ccc(F)cc3)c(=O)n(Cc3ccc(F)cc3)c2n1 | -4.5% (inactive) |
| Cc1oc(-c2cccc(NC(=O)c3ccccc3)c2)nc1CNC(=O)c1cnc2ccccn2c1=O | -3.94% (inactive) |
| CCCS(=O)(=O)NCc1c(C)ncc2c1CCN(C(=O)c1ccc(F)c(F)c1)C2 | 6.27% (inactive) |
| Nc1nc2[nH]c(=O)c(=O)[nH]c2c(=O)[nH]1 | -5.47% (inactive) |
| O=C(O)C[C@@H]1NC(=O)[C@H](Cc2ccccc2)NC1=O | -8.54% (inactive) |
| COc1ccc(CN2CCC3(CCC(CNC(=O)c4ccco4)O3)CC2)cc1OC (centres undefined) | -2.31% (inactive) |
| c1ccc2cc(C3=NCCN3)ccc2c1 | 27.3% (inactive) |
| COc1ccc2c(c1)NC(=O)C2CC(=O)N1CCOc2c(cc(-c3cnc4ccccc4c3)cc2OC)C1 (centres undefined) | -30.5% (inactive) |
| COc1ccccc1CN1CC2(CCN(S(=O)(=O)c3ccccc3)CC2)C1 | -22.4% (inactive) |
| CC1(C)C=CC(=O)[C@]2(C)C1CC(=O)[C@]1(C)C2CC[C@@]2(C)C(c3ccoc3)OC(=O)C3OC321 (some centres undefined) | -12.9% (inactive) |
| C=C(C)C1CC=C(CO)CC1 (centres undefined) | -12.9% (inactive) |
| COc1ccc(F)c(CN2CCC3(CCC(CNC(=O)c4ccn(C)n4)O3)CC2)c1 (centres undefined) | -3.57% (inactive) |
| Cc1cccc(-c2cc(=O)c3cc(C)ccc3o2)c1 | -23.6% (inactive) |

From PubChem BioAssay AID1645886 (National Center for Advancing Translational Sciences (NCATS), 2021)
